Some test systems named below: HCT-15 colon; HT29 colon; SNB-75 CNS; SNB-19 CNS; U251 CNS; PC-3 prostate; SK-MEL-5 melanoma; UACC-62 melanoma; LOX IMVI melanoma; SK-MEL-28 melanoma; SK-MEL-2 melanoma; EKVX NSCLC; UO-31 renal; TK-10 renal; ACHN renal; CAKI-1 renal; A498 renal; CCRF-CEM leukemia; MOLT-4 leukemia; SN12C renal.
Assay in all cases: NCI-60 one-dose screen, 48 h (100 = growth as untreated, 0 = no growth, -100 = all killed)
Conditions in all cases: 10 µM

From PubChem BioAssay (NCI) come the findings set out here.

The structures appear in SMILES notation. Compounds without any hit were thinned out: in the full panel of roughly 83,000, 20% have a hit.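 Activity criterion: percent growth below 10, measured after cells in 96-well plates were exposed to a single compound concentration for 48 hours.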 Values without a mark were called inactive. The source made the active and inactive calls.

For the compound `Clc1cccc(N/N=C/c2c[nH]c3ccccc23)n1`, the growth in the test on HCT-15 colon was 18.9%; in the test on HT29 colon, 30.4%; with SNB-75 CNS, 15.5%; in the test on SNB-19 CNS, 43.2%; in the test with U251 CNS, 34.7%; in the test on PC-3 prostate it was 25.2%. For the same compound, the growth is 41.7% in the test with SK-MEL-5 melanoma; 55.1% with UACC-62 melanoma; 17.9% in the test with LOX IMVI melanoma; 79.8% with SK-MEL-28 melanoma; 73.3% with SK-MEL-2 melanoma; 32.4% in the test with EKVX NSCLC. In addition, the growth in the test with UO-31 renal was 10.4%; with TK-10 renal, 71.7%; in the test with ACHN renal it was 44.7%; in the test with CAKI-1 renal, 35.5%; in the test with A498 renal, 75.7%; with CCRF-CEM leukemia, 8.71% (active). Besides, in the test on MOLT-4 leukemia, the growth was 23.8%.
With `COc1cc2c3c(n(CCCn4ccnc4)c(=O)c2cc1OC)-c1nc2c(cc1C3=O)OCO2`, the growth with HCT-15 colon was 52.1%; in the test with HT29 colon, 31.5%; with SNB-75 CNS, 82.8%; in the test with SNB-19 CNS it was 25.6%; with U251 CNS, 20.9%; in the test on PC-3 prostate it was 60.4%. The growth in the test with SK-MEL-5 melanoma was 7.02% (active); in the test on UACC-62 melanoma it was 4.19% (active); with LOX IMVI melanoma, 0.388% (active); with SK-MEL-28 melanoma, 80.9%; with SK-MEL-2 melanoma it was 123%; with EKVX NSCLC it was 91.6%. Further, the growth in the test with UO-31 renal is 26.5%; in the test on TK-10 renal it was 110%; with ACHN renal it was 3.67% (active); in the test on CAKI-1 renal, 10.2%; in the test with A498 renal, 118%; with CCRF-CEM leukemia it was 18.5%. Besides, the growth in the test on MOLT-4 leukemia was 20.9%.
As to `Cc1ccc(C(=O)NNC(=O)CSc2nc3ccccc3c(=O)[nH]2)cc1`, the growth with HCT-15 colon is 103%; with HT29 colon it was 111%; with SNB-75 CNS it was 83.1%; in the test with SNB-19 CNS, 92.8%; in the test with U251 CNS it was 104%; with PC-3 prostate, 90.4%. Besides, the growth with SK-MEL-5 melanoma was 98.7%; in the test with UACC-62 melanoma, 89.4%; in the test with LOX IMVI melanoma, 96.3%; in the test with SK-MEL-28 melanoma, 104%; in the test on SK-MEL-2 melanoma it was 107%; with EKVX NSCLC it was 97.2%. Also, the growth in the test with SN12C renal was 94.1%; in the test on TK-10 renal, 107%; with ACHN renal it was 107%; with CAKI-1 renal, 95.7%; in the test on A498 renal it was 94.6%; with CCRF-CEM leukemia, 98.8%. Also, the growth with MOLT-4 leukemia is 96.4%.
On to `Cc1ccc(-c2cc(-c3cc4ccccc4nc3Cl)[nH]c(=O)n2)cc1`, for which the growth in the test on HCT-15 colon is -39.8% (active); in the test with HT29 colon, -15.9% (active); in the test on SNB-75 CNS, -17.2% (active); in the test with SNB-19 CNS, 3.61% (active); in the test with U251 CNS, -23.5% (active); in the test on PC-3 prostate it was 20.7%. In addition, the growth in the test on SK-MEL-5 melanoma is 18.1%; in the test on UACC-62 melanoma, 19.3%; in the test on LOX IMVI melanoma, -82.4% (active); in the test with SK-MEL-28 melanoma, 43.3%; in the test with SK-MEL-2 melanoma, 41%; in the test with EKVX NSCLC, 27.4%. In addition, the growth with SN12C renal was 0.368% (active); in the test with TK-10 renal, 26.3%; in the test on ACHN renal it was 38.6%; in the test on CAKI-1 renal, 24.8%; with A498 renal it was 57.3%; with CCRF-CEM leukemia, -30.1% (active). Moreover, in the test with MOLT-4 leukemia, the growth is -21.6% (active).
Consider `CN1CCc2c(sc3ncnc(N/N=C/c4cn(-c5ccccc5)nc4-c4ccc(Br)cc4)c23)C1`, for which the growth is 27.4% in the test on HCT-15 colon; 16.5% in the test on HT29 colon; 88.8% in the test on SNB-75 CNS; 62.4% in the test on SNB-19 CNS; 44.9% in the test on U251 CNS; 20.8% with PC-3 prostate. The growth in the test with SK-MEL-5 melanoma is 50%; in the test on UACC-62 melanoma it was 67.3%; in the test on LOX IMVI melanoma it was 28.4%; in the test on SK-MEL-28 melanoma, 68.9%; in the test on SK-MEL-2 melanoma, 58.3%; with EKVX NSCLC it was 20.5%. Moreover, the growth was 13.9% in the test on SN12C renal; 92.3% in the test on TK-10 renal; 65.6% in the test on ACHN renal; 84.1% in the test with CAKI-1 renal; 94.8% in the test with A498 renal; 15.7% in the test on CCRF-CEM leukemia. For the same compound, the growth in the test with MOLT-4 leukemia was 2.95% (active).
On to `CN1CCN(c2ccc(Nc3nc(N4CCN(S(=O)(=O)c5ccc(Cl)cc5)CC4)c4sccc4n3)cc2)CC1`, for which the growth in the test on HCT-15 colon is -78.6% (active); in the test on HT29 colon it was -51.3% (active); in the test on SNB-75 CNS, 67.1%; in the test with SNB-19 CNS, 28.4%; in the test with U251 CNS, -85.2% (active); in the test on PC-3 prostate, 28.5%. Further, the growth was -100% (active) with SK-MEL-5 melanoma; -90.3% (active) in the test on UACC-62 melanoma; -90.1% (active) with LOX IMVI melanoma; -98.6% (active) in the test with SK-MEL-28 melanoma; 79.4% in the test on SK-MEL-2 melanoma; 62.1% in the test with EKVX NSCLC. The growth is 64.2% with UO-31 renal; 85.9% in the test with TK-10 renal; -64.4% (active) with ACHN renal; 7.7% (active) in the test with CAKI-1 renal; 125% in the test with A498 renal; 1.87% (active) with CCRF-CEM leukemia.
For `COc1ccc2[nH]c(=O)c(CSc3cccc(N)c3)cc2c1`, the growth in the test on HCT-15 colon was 48.2%; in the test with HT29 colon, 75.4%; with SNB-75 CNS, 82.7%; with SNB-19 CNS it was 70.4%; in the test with U251 CNS, 70.1%; with PC-3 prostate, 69.2%. In addition, the growth in the test on SK-MEL-5 melanoma is 6.41% (active); in the test on UACC-62 melanoma it was 16.5%; in the test with LOX IMVI melanoma, 16.1%; with SK-MEL-28 melanoma, 69.6%; with SK-MEL-2 melanoma it was 64%; in the test on EKVX NSCLC it was 48.7%. The growth with UO-31 renal is 56.8%; in the test on TK-10 renal it was 72.3%; in the test with ACHN renal it was 20.9%; with CAKI-1 renal, 40.5%; with A498 renal, 72.6%; in the test on CCRF-CEM leukemia, 47.2%. Further, in the test with MOLT-4 leukemia, the growth is 41.2%.
On to `COc1ccc2nc(Cl)c(-c3cc(-c4ccccc4)nc(N)n3)cc2c1`, for which the growth in the test on HCT-15 colon was -64.5% (active); with HT29 colon, 7.7% (active); in the test with SNB-75 CNS it was -1.67% (active); in the test on SNB-19 CNS, 7.38% (active); in the test with U251 CNS, -62.4% (active); in the test with PC-3 prostate it was 33.6%. Also, the growth in the test on SK-MEL-5 melanoma was 66%; in the test on UACC-62 melanoma it was 28.4%; in the test on LOX IMVI melanoma, -86% (active); in the test on SK-MEL-28 melanoma, 61.4%; with SK-MEL-2 melanoma it was 69.5%; in the test with EKVX NSCLC, 59.8%. For the same compound, the growth in the test with SN12C renal is 10%; in the test on TK-10 renal, 74.4%; in the test with ACHN renal it was 55.4%; with CAKI-1 renal it was 60.4%; with A498 renal, 84.8%; in the test on CCRF-CEM leukemia, -4.77% (active). For the same compound, the growth with MOLT-4 leukemia was -18.1% (active).
